Compound activity deposited in PubChem BioAssay by National Center for Advancing Translational Sciences (NCATS).
An excerpt weighted towards active compounds, which were near 11% of everything screened.
FLuc inh-1 – Firefly luciferase inhibition profiling of diverse chemical library using quantitative high-throughput screening; Luciferin 4-monooxygenase (Photinus pyralis), P08659; purified P. pyralis luciferase, luminescence, biochemical; Potency, µM (doses to about 115 µM), hits mostly inhibitors; 2.5% of 76,000 active; AID 1347043, 2019; also: % is scaled to controls: 0 for no effect and ±100 for the full control effect; nearly all actives have a fitted effect of over 65% in size
Target sequence (P08659 whole entry, looked up): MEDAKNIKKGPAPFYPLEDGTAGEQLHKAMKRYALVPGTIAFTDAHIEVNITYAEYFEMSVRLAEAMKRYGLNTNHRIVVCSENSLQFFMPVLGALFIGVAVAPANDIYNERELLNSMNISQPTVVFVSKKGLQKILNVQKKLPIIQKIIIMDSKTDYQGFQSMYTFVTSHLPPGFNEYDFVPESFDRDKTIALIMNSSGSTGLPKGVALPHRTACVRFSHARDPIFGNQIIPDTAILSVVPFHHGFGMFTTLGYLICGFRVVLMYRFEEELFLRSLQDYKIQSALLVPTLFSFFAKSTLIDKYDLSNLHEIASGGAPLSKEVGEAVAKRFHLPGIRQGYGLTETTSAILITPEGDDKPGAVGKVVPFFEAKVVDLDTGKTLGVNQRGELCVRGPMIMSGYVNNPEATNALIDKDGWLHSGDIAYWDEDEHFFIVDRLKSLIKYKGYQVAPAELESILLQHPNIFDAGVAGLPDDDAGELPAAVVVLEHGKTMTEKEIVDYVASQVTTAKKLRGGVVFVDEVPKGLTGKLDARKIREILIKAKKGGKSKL
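Biochemical qHTS: compound (6-point titration) added to 10uM D-luciferin plus 10uM ATP in Tris acetate pH 7.5 buffer with Mg, Tween-20 and BSA, then purified enzyme at 10nM; light output imaged.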
HEK cytotox – Cytotoxic Profiling in HEK 293 Cell Line of Diverse Libraries Using Quantitative High-Throughput Screening; 6.6% of 94,000 active; HEK 293 viability, ATP luminescence (CellTiter-Glo), 48-72 h; Potency, µM (doses to about 115 µM), for the others: at the top dose activity change, negative = cytotoxicity, most hits filed as inhibitors; also: % is scaled to controls: 0 for no effect and ±100 for the full control effect; nearly all actives have a fitted effect of over 60% in size
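Viability of HEK 293 cells, plated at 250 cells/well, was judged by cellular ATP after compound treatment for 48 or 72 hr. Luminescence was imaged 10 min after CellTiter-Glo addition at room temperature.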
NPR1 antag – Natriuretic polypeptide receptor (hNpr1) antagonism - Primary qHTS; Atrial natriuretic peptide receptor 1 (Homo sapiens), P16066; HEK293 hNpr1 GloSensor cGMP, ANP-stimulated luminescence; Potency, µM (titrated, usually from 46.3 µM), inactives show top-dose activity change, negative = inhibition, actives largely listed as inhibitors; 1.6% of 76,000 active; AID 1347048, 2019; calls by dose curve; also: % is scaled to controls: 0 for no effect and ±100 for the full control effect; nearly all actives have a fitted effect of over 60% in size
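HEK293 cells stably expressing human Npr1 and cGMP GloSensor pGS-40F, loaded 2 h with 2% GloSensor reagent, given compound 30 min at room temperature. Luminescence read before and 20 min after 0.1 nM hNppA.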
NIH3T3 tox – Cytotoxic Profiling in NIH 3T3 Cell Line of Diverse Libraries Using Quantitative High-Throughput Screening. NIH 3T3 viability, CellTiter-Glo ATP luminescence, 48-72 h. Potency, µM (top dose mostly 96.7 µM), without a hit: at the top dose activity change, negative = cytotoxicity, usual class: inhibitors. 4.3% of 94,000 active. AID 1345082, 2018; also: % is scaled to controls: 0 for no effect and ±100 for the full control effect; nearly all actives have a fitted effect of over 55% in size
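Mouse fibroblast NIH 3T3 cells, 400 per well, received compound via pintool and were incubated for 48 or 72 hr prior to CellTiter-Glo ATP luminescence measurement.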
FLuc SDR -ATP – Firefly luciferase (FLuc-C-HiBiT) SDR gain of signal screen - without ATP; shares compounds with FLuc inh-1; Purified FLuc-C-HiBiT, Nano-Glo HiBiT luminescence, no ATP; Potency, µM (series often up to 32.7 µM), without a hit: at the highest dose activation (signal gain), hits mostly activators; 7.8% of 1,300 active; AID 1963318, 2024; also: nearly all actives have a fitted effect of over 55% in size
FLuc SDR ATP – Firefly luciferase (FLuc-C-HiBiT) SDR gain of signal screen - plus ATP. 8.7% of 1,300 active. Potency, µM (titrated, usually from 32.7 µM), without a hit: at the top dose activation (gain of signal), hits mostly activators. AID 1963319, 2024. shares compounds with FLuc inh-1. purified FLuc-C-HiBiT + ATP, HiBiT complementation luminescence;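 also: signal reports ligand binding via conformational change of the enzyme rather than luciferase catalysis; % of control where 0% means no effect; nearly all actives have a fitted effect of over 55% in size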
FLuc inh-2 – Firefly luciferase (FLuc-C-HiBiT) enzymatic inhibition screen - Functional assay. shares compounds with FLuc inh-1. purified FLuc-C-HiBiT enzyme, luciferin luminescence. Potency, µM (series often up to 32.7 µM), for the others: top-dose activity change, negative = inhibition, most hits filed as inhibitors. 42% of 1,300 active. AID 1963320, 2024; also: % is scaled to controls: 0 for no effect and ±100 for the full control effect; nearly all actives have a fitted effect of over 70% in size
* hit, by the source's call; [ ] = dose if it differs, or a comment. Unless noted, calls follow the shape of the dose curve; as a rule, active = well fitted curve in the direction sought with a large enough effect; inconclusive = small, poorly fitted or top-dose-only effect, or another doubt; inactive = no such curve, though single readings can be large; an effect the other way counts as inactive or inconclusive. Potency is read from the fitted curve at half-maximal effect.

Screening CC(C)c1cccc(NC(=O)C2CCN(C(=O)c3ncn4c3COC(c3ccccc3)C4)CC2)c1 (centres undefined) returned FLuc inh-1 3.5µM*, HEK cytotox inconclusive, NPR1 antag -15%, NIH3T3 tox 4%, FLuc SDR -ATP 13%, FLuc SDR ATP inconclusive and FLuc inh-2 7.9µM*.
`CC1(C(=O)NC2CC2)CCCc2cnc(Nc3ccccc3)nc21` (centres undefined) gave FLuc inh-1 inactive, HEK cytotox inconclusive, NPR1 antag 1%[70.6 µM] and NIH3T3 tox -26%[138 µM].
For CCN1C(=O)CCc2cc(NC(=O)c3ccc(OC(F)(F)F)cc3)ccc21 the results were FLuc inh-1 14µM*, HEK cytotox 50µM*, NPR1 antag -2%, NIH3T3 tox 45µM*, FLuc SDR -ATP 22%, FLuc SDR ATP 15% and FLuc inh-2 inconclusive.
For CN1[C@@H](CCC(=O)NCc2ccc(F)cc2)CNC(=O)[C@@H]2[C@H]1CCN2Cc1ccc(C(F)(F)F)cc1 the results were FLuc inh-1 inactive, HEK cytotox inconclusive, NPR1 antag -19% and NIH3T3 tox inconclusive.
For O=C(NCc1ccccc1F)C1CCN(C(=O)c2ncn3c2COC(c2ccccc2)C3)CC1 (centres undefined) the results were FLuc inh-1 10µM*, HEK cytotox 5%, NPR1 antag 0%, NIH3T3 tox -1%, FLuc SDR -ATP 15%, FLuc SDR ATP inconclusive and FLuc inh-2 3.5µM*.
Screening Cc1nn(-c2cccc(Br)c2)c(C)c1[C@@H]1C=C[C@@H](NC(=O)CC(C)(C)CC(=O)O)C1 returned FLuc inh-1 inconclusive, HEK cytotox inconclusive, NPR1 antag -1%, NIH3T3 tox inconclusive, FLuc SDR -ATP 13%, FLuc SDR ATP 9% and FLuc inh-2 -7%.
`O=C(O)c1ccc(-c2ccc(N3CCCCCC3)nc2)cc1` gave FLuc inh-1 4.5µM*, HEK cytotox 7%, NPR1 antag -4%, NIH3T3 tox inconclusive, FLuc SDR -ATP inconclusive, FLuc SDR ATP inconclusive and FLuc inh-2 2.5µM*.
Screening CCc1n[nH]c(CC2CCN(C(=O)Nc3ccc4c(c3)OCCO4)CC2)n1 returned FLuc inh-1 7.9µM*, HEK cytotox 3%, NPR1 antag -28%, NIH3T3 tox inactive, FLuc SDR -ATP 21%, FLuc SDR ATP 16% and FLuc inh-2 inconclusive.
`COC(=O)c1cccc(-c2noc(-c3ccccc3F)n2)c1` gave FLuc SDR -ATP 22%, FLuc SDR ATP 18% and FLuc inh-2 inconclusive.
Screening O=C(NCc1cccs1)C1CCN(C(=O)c2ncn3c2COC(c2ccccc2)C3)CC1 (centres undefined) returned FLuc inh-1 6.3µM*, HEK cytotox 4%, NPR1 antag -15%, NIH3T3 tox -2%, FLuc SDR -ATP 13%, FLuc SDR ATP 2.2µM* and FLuc inh-2 2.5µM*.
For CSC(=S)Nc1ccc(-c2nc3ccc(C)cc3s2)cc1 the results were FLuc SDR -ATP 25%, FLuc SDR ATP 19% and FLuc inh-2 2.5µM*.
Screening COc1ccc(-c2cc(N3CCCC(NC(=O)c4cccc(Br)c4)C3)n[nH]2)cc1 (centres undefined) returned FLuc inh-1 inconclusive, HEK cytotox inconclusive, NPR1 antag -29% and NIH3T3 tox inconclusive.
`CCc1cccc(-n2nnc(-c3nsc(NC(=O)c4cccs4)n3)c2C)c1` gave FLuc SDR -ATP 13%, FLuc SDR ATP 14% and FLuc inh-2 -19%.
Fc1ccc(Nc2ncc(-c3cccnc3)c3c2OCC3)cc1 was read as FLuc inh-1 11µM*, HEK cytotox -11%[172 µM], NPR1 antag -18%[70.6 µM], NIH3T3 tox inconclusive, FLuc SDR -ATP 19%[49.3 µM], FLuc SDR ATP 14%[49.3 µM] and FLuc inh-2 inconclusive.
`CCN1c2cc(C(=O)Nc3ccc(N(C)C)cc3)ccc2C(=O)N2CCCCC21` (centres undefined) gave FLuc inh-1 11µM*, HEK cytotox 45µM*, NPR1 antag -12%, NIH3T3 tox inconclusive, FLuc SDR -ATP 11%, FLuc SDR ATP 11% and FLuc inh-2 inconclusive.
For COCCN1CCC2(C1)CN(C)c1ccc(C(=O)Nc3ccn(C)n3)cc12 (centres undefined) the results were FLuc SDR -ATP inconclusive, FLuc SDR ATP inconclusive and FLuc inh-2 10µM*.
For Cc1cccc(CNC(=O)c2cc3n(n2)CC(c2ccc4c(c2)OCO4)OC3)c1 (centres undefined) the results were FLuc inh-1 inactive, HEK cytotox inconclusive, NPR1 antag -5% and NIH3T3 tox inconclusive.
`CCOC(=O)N1CCc2c(sc(NCc3cccs3)c2C(=O)Nc2ccc(OC)cc2OC)C1` gave FLuc SDR -ATP 6%, FLuc SDR ATP inconclusive and FLuc inh-2 3.1µM*.
Cc1ncc(C(=O)NCc2ccc3[nH]c(-c4ccccc4F)c(C)c3c2)c(C)n1 was read as FLuc inh-1 6.3µM*, HEK cytotox inconclusive, NPR1 antag 7.9µM*, NIH3T3 tox inconclusive, FLuc SDR -ATP 18%, FLuc SDR ATP 13% and FLuc inh-2 7.9µM*.
COC[C@@H]1CN(c2ncccn2)C[C@H]1C(=O)N(C)Cc1cn(C)nc1C was read as FLuc inh-1 inactive, HEK cytotox -14%, NPR1 antag 6% and NIH3T3 tox -18%.
Screening CCc1ccc(NC(=O)C2CCN(C(=O)c3ncn4c3COC(c3ccccc3)C4)CC2)cc1 (centres undefined) returned FLuc inh-1 5µM*, HEK cytotox inconclusive, NPR1 antag -17%, NIH3T3 tox -27%, FLuc SDR -ATP 13%, FLuc SDR ATP inconclusive and FLuc inh-2 3.9µM*.
O=C(O)c1cccc(-c2noc(-c3cccc([N+](=O)[O-])c3)n2)c1 was read as FLuc SDR -ATP 11µM*, FLuc SDR ATP 0.0079µM* and FLuc inh-2 0.007µM*.
Cc1ccc(NC(=O)c2ccc(CN3C(=O)NC4(CCOCC4)C3=O)cc2)cc1C was read as FLuc inh-1 10µM*, HEK cytotox inconclusive, NPR1 antag inconclusive, NIH3T3 tox -15%, FLuc SDR -ATP inconclusive, FLuc SDR ATP 14% and FLuc inh-2 inconclusive.
